Measured values published in the supplement of paper PMC6411743.
± gives the standard deviation of the averaged measurements. About 6,500 targets were measured; listed, in parts, are those with the largest changes and a random draw of the rest.

Compound: Nc1ncnc2c1ncn2[C@@H]1O[C@H](COP(=O)(O)OP(=O)(O)OP(=O)(O)O)[C@@H](O)[C@H]1O [adenosine triphosphate]
Assay: NP40-soluble protein abundance relative to vehicle (solubility fold change) (ratio); higher = more soluble protein in presence of ATP
In short: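 In three independent experiments, Jurkat crude lysate made by Dounce homogenisation was treated for 10 min at room temperature and then 3 min at 37 °C with eight concentrations ranging from 0.1 to 10 mM. It was then solubilised with 0.8% NP40 plus benzonase for 60 min at 4 °C and ultracentrifuged. The supernatant was TMT-labelled for LC-MS/MS, and each value is the fold change against the detergent-processed vehicle for the same replicate, using vsn-normalised intensities.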

UniProt Q9Y639, sequence (Q9Y639 whole entry): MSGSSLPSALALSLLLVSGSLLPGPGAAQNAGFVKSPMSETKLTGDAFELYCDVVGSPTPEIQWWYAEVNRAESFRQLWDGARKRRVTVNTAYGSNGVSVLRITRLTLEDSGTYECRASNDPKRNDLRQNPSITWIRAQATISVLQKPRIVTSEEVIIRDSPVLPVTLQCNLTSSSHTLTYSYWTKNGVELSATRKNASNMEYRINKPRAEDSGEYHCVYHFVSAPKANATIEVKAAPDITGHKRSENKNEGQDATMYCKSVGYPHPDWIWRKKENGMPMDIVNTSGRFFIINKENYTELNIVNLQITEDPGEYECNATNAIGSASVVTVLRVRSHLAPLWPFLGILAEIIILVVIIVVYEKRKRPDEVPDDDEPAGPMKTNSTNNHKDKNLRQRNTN
UniProt Q9UKU7, sequence (Q9UKU7 whole entry): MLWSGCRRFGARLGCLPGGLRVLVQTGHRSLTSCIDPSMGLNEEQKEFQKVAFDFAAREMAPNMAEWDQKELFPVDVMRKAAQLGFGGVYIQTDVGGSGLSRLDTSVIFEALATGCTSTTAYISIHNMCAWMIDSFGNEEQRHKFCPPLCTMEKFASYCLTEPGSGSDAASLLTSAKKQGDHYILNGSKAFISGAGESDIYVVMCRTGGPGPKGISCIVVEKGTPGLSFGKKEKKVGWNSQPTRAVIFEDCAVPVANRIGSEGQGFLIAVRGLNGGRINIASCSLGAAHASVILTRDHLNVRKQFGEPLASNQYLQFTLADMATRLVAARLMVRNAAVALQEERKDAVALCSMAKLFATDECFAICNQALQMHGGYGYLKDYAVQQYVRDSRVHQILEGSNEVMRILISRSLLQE
UniProt Q9ULX3, sequence (Q9ULX3 whole entry): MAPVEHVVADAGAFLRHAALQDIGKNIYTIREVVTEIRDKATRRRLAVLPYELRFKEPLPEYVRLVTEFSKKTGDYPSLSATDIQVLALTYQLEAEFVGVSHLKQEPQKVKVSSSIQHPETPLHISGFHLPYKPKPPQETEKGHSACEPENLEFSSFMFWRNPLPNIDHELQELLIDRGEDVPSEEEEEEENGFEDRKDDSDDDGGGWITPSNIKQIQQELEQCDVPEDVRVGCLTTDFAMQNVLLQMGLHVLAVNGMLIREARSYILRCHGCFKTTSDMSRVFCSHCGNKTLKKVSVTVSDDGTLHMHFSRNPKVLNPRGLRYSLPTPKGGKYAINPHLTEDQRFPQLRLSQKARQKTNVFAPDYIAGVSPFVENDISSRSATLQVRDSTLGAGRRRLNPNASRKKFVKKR
UniProt Q9Y5S1, sequence (Q9Y5S1 whole entry): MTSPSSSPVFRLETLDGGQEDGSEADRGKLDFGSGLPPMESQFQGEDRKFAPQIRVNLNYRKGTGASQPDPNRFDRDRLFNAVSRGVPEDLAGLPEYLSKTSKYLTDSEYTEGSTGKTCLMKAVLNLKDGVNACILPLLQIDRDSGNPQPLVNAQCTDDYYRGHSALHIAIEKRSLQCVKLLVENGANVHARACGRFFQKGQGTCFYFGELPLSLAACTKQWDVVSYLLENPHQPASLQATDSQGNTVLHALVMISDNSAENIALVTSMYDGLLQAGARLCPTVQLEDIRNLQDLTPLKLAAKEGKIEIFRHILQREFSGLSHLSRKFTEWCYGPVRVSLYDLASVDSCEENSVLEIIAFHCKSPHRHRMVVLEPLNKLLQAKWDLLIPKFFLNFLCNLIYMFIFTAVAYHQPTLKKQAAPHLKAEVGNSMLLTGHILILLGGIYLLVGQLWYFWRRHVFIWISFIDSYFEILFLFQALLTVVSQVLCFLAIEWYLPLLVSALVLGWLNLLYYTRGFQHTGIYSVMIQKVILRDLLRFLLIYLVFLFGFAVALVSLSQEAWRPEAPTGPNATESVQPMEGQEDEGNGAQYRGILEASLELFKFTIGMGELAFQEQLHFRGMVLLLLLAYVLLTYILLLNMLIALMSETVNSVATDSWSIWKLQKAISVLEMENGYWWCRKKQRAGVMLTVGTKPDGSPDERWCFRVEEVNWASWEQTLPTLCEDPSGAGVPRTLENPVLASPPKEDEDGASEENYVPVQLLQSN
UniProt Q9ULI0, sequence (Q9ULI0 whole entry): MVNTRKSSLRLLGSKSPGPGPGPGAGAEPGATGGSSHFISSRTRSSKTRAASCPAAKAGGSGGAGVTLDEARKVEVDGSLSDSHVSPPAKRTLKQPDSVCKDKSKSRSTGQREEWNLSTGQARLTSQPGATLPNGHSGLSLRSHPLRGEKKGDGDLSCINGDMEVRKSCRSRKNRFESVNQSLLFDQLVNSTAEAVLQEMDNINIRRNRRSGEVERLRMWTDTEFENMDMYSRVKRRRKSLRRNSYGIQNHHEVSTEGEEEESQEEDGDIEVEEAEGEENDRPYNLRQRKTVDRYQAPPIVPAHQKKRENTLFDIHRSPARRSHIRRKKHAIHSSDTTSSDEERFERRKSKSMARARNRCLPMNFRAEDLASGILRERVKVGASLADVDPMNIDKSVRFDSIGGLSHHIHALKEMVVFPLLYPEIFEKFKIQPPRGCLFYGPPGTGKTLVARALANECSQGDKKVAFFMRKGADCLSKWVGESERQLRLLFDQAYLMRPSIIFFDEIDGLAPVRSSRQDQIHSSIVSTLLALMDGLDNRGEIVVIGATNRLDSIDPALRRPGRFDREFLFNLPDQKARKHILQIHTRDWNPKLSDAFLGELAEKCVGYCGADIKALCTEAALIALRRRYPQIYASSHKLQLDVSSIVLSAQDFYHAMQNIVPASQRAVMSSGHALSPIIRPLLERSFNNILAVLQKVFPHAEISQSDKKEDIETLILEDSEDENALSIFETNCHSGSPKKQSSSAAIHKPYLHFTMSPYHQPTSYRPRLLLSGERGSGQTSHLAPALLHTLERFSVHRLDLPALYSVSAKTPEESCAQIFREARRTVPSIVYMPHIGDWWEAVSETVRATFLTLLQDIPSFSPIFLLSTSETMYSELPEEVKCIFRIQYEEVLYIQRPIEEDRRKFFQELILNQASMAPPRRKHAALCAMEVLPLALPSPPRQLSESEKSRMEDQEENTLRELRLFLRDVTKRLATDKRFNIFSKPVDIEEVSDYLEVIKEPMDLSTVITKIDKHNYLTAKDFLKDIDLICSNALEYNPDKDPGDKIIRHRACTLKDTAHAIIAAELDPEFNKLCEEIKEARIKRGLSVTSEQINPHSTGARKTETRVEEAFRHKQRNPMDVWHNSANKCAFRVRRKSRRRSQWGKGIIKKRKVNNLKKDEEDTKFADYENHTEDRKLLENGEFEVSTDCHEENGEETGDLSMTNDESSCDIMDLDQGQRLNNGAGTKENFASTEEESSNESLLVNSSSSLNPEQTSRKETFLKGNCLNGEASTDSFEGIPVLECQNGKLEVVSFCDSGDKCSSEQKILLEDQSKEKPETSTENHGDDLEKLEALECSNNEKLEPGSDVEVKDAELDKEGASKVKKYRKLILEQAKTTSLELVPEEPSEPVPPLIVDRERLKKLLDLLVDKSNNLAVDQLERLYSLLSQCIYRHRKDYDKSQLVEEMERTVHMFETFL
UniProt Q9UK59, sequence (Q9UK59 whole entry): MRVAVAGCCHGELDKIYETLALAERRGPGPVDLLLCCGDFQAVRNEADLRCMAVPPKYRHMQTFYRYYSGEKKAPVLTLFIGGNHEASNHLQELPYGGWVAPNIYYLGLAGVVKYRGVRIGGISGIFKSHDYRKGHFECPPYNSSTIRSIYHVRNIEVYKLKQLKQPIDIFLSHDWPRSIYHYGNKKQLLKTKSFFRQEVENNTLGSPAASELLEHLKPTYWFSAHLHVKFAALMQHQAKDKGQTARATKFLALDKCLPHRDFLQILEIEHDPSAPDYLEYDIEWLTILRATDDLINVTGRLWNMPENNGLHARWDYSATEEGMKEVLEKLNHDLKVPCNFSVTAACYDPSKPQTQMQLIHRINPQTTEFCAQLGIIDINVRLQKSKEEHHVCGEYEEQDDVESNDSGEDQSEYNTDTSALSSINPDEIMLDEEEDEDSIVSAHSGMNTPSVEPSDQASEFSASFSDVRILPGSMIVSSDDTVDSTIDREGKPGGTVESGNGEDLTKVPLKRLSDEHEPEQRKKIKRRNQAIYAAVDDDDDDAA
UniProt Q9Y224, sequence (Q9Y224 whole entry): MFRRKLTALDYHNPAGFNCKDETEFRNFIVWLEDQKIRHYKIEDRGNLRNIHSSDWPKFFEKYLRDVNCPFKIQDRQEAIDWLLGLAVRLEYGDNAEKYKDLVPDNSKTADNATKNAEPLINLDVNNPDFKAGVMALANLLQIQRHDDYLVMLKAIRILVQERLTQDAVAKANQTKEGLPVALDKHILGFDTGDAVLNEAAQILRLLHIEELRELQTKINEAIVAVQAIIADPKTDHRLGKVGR
UniProt Q9UIV1, sequence (Q9UIV1 whole entry): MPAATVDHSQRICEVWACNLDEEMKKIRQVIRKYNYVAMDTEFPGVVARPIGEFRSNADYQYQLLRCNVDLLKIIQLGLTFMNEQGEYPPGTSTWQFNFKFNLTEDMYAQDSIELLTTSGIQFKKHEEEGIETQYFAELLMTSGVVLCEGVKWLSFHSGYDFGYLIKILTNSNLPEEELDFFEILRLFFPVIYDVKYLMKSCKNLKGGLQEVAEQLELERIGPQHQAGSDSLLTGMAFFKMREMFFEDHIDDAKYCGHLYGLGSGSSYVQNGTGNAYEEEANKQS
UniProt Q9Y3C6, sequence (Q9Y3C6 whole entry): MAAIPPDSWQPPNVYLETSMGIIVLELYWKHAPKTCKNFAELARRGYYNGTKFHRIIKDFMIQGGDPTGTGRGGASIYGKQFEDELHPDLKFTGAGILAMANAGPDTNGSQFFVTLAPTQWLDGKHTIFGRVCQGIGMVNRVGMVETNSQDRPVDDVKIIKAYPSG

In the case of PPIL1 (UniProt Q9Y3C6), the NP40-soluble protein abundance (concentration: 1mM) is reported as 0.919 ± 0.019, the NP40-soluble protein abundance (concentration: 2mM) is reported as 0.9512 ± 0.0074 and the NP40-soluble protein abundance (concentration: 4mM) is reported as 0.913 ± 0.034. It also gave an NP40-soluble protein abundance (concentration: 6mM) of 0.963 ± 0.031, an NP40-soluble protein abundance (concentration: 8mM) of 0.964 ± 0.016 and an NP40-soluble protein abundance (concentration: 10mM) of 0.902 ± 0.065.

UniProt Q9ULI0|Q9ULI0-2 was tested, and the NP40-soluble protein abundance (concentration: 1mM) was 1.69 ± 0.34, the NP40-soluble protein abundance (concentration: 2mM) was 1.83 ± 0.46 and the NP40-soluble protein abundance (concentration: 4mM) was 1.86 ± 0.57. The NP40-soluble protein abundance (concentration: 6mM) was 1.86 ± 0.44, the NP40-soluble protein abundance (concentration: 8mM) was 1.75 ± 0.44 and the NP40-soluble protein abundance (concentration: 10mM) was 1.72 ± 0.48.

For “UniProt Q9Y639|Q9Y639-1|Q9Y639-3|Q9Y639-5”, the NP40-soluble protein abundance (concentration: 1mM) was 0.919 ± 0.11, the NP40-soluble protein abundance (concentration: 2mM) was 0.888 ± 0.06 and the NP40-soluble protein abundance (concentration: 4mM) was 0.938 ± 0.1. It also gave an NP40-soluble protein abundance (concentration: 6mM) of 0.926 ± 0.084, an NP40-soluble protein abundance (concentration: 8mM) of 0.896 ± 0.061 and an NP40-soluble protein abundance (concentration: 10mM) of 0.851 ± 0.11.

Work on MRPS2 (UniProt Q9Y399) yielded an NP40-soluble protein abundance (concentration: 1mM) of 1.11 ± 0.13, an NP40-soluble protein abundance (concentration: 2mM) of 0.951 ± 0.12 and an NP40-soluble protein abundance (concentration: 4mM) of 0.932 ± 0.071. For the same target, the NP40-soluble protein abundance (concentration: 6mM) was 0.917 ± 0.17, the NP40-soluble protein abundance (concentration: 8mM) was 0.944 ± 0.12 and the NP40-soluble protein abundance (concentration: 10mM) was 0.884 ± 0.088.

In the case of UniProt Q9UNF0|Q9UNF0-2, the NP40-soluble protein abundance (concentration: 1mM) is reported as 0.963 ± 0.04, the NP40-soluble protein abundance (concentration: 2mM) is reported as 0.952 ± 0.024 and the NP40-soluble protein abundance (concentration: 4mM) is reported as 0.927 ± 0.011. For the same target, the NP40-soluble protein abundance (concentration: 6mM) was 0.954 ± 0.023, the NP40-soluble protein abundance (concentration: 8mM) was 0.895 ± 0.019 and the NP40-soluble protein abundance (concentration: 10mM) was 0.9 ± 0.049.

For UniProt Q9Y3I0, the NP40-soluble protein abundance (concentration: 1mM) was 0.997 ± 0.038, the NP40-soluble protein abundance (concentration: 2mM) was 0.974 ± 0.025 and the NP40-soluble protein abundance (concentration: 4mM) was 0.979 ± 0.043. For the same target, the NP40-soluble protein abundance (concentration: 6mM) was 1.04 ± 0.04, the NP40-soluble protein abundance (concentration: 8mM) was 1.02 ± 0.048 and the NP40-soluble protein abundance (concentration: 10mM) was 1.02 ± 0.048.

Work on UniProt Q9UL15|Q9UL15-2 yielded an NP40-soluble protein abundance (concentration: 1mM) of 0.964 ± 0.032, an NP40-soluble protein abundance (concentration: 2mM) of 0.988 ± 0.024 and an NP40-soluble protein abundance (concentration: 4mM) of 0.976 ± 0.035. For the same target, the NP40-soluble protein abundance (concentration: 6mM) was 0.993 ± 0.018, the NP40-soluble protein abundance (concentration: 8mM) was 0.971 ± 0.01 and the NP40-soluble protein abundance (concentration: 10mM) was 0.979 ± 0.029.

In the case of ACAD8 (UniProt Q9UKU7), the NP40-soluble protein abundance (concentration: 1mM) is reported as 1.01 ± 0.049, the NP40-soluble protein abundance (concentration: 2mM) is reported as 1 ± 0.064 and the NP40-soluble protein abundance (concentration: 4mM) is reported as 0.988 ± 0.033. The NP40-soluble protein abundance (concentration: 6mM) was 0.961 ± 0.058, the NP40-soluble protein abundance (concentration: 8mM) was 0.983 ± 0.029 and the NP40-soluble protein abundance (concentration: 10mM) was 0.99 ± 0.038.

PPME1 (UniProt Q9Y570) was tested, and the NP40-soluble protein abundance (concentration: 1mM) was 0.951 ± 0.039, the NP40-soluble protein abundance (concentration: 2mM) was 0.972 ± 0.056 and the NP40-soluble protein abundance (concentration: 4mM) was 0.956 ± 0.037. It also gave an NP40-soluble protein abundance (concentration: 6mM) of 0.933 ± 0.085, an NP40-soluble protein abundance (concentration: 8mM) of 0.941 ± 0.023 and an NP40-soluble protein abundance (concentration: 10mM) of 0.953 ± 0.058.

With PARP4 (UniProt Q9UKK3) the NP40-soluble protein abundance (concentration: 1mM) was 1.14 ± 0.017, the NP40-soluble protein abundance (concentration: 2mM) was 1.15 ± 0.12 and the NP40-soluble protein abundance (concentration: 4mM) was 1.12 ± 0.083. For the same target, the NP40-soluble protein abundance (concentration: 6mM) was 1.15 ± 0.14, the NP40-soluble protein abundance (concentration: 8mM) was 1.14 ± 0.042 and the NP40-soluble protein abundance (concentration: 10mM) was 1.19 ± 0.085.

With DBR1 (UniProt Q9UK59) the NP40-soluble protein abundance (concentration: 1mM) was 1.04 ± 0.066, the NP40-soluble protein abundance (concentration: 2mM) was 1.03 ± 0.066 and the NP40-soluble protein abundance (concentration: 4mM) was 1.02 ± 0.051. The NP40-soluble protein abundance (concentration: 6mM) was 0.973 ± 0.11, the NP40-soluble protein abundance (concentration: 8mM) was 1.03 ± 0.056 and the NP40-soluble protein abundance (concentration: 10mM) was 1.03 ± 0.044.

Target UniProt Q9Y224 has an NP40-soluble protein abundance (concentration: 1mM) of 0.958 ± 0.053, an NP40-soluble protein abundance (concentration: 2mM) of 0.872 ± 0.031 and an NP40-soluble protein abundance (concentration: 4mM) of 0.903 ± 0.092. The NP40-soluble protein abundance (concentration: 6mM) was 0.918 ± 0.12, the NP40-soluble protein abundance (concentration: 8mM) was 0.995 ± 0.011 and the NP40-soluble protein abundance (concentration: 10mM) was 0.782 ± 0.18.

In the case of CNOT7 (UniProt Q9UIV1), the NP40-soluble protein abundance (concentration: 1mM) is reported as 1.23 ± 0.044, the NP40-soluble protein abundance (concentration: 2mM) is reported as 1.22 ± 0.06 and the NP40-soluble protein abundance (concentration: 4mM) is reported as 1.29 ± 0.038. For the same target, the NP40-soluble protein abundance (concentration: 6mM) was 1.25 ± 0.037, the NP40-soluble protein abundance (concentration: 8mM) was 1.3 ± 0.061 and the NP40-soluble protein abundance (concentration: 10mM) was 1.26 ± 0.076.

Target TRPV2 (UniProt Q9Y5S1) has an NP40-soluble protein abundance (concentration: 1mM) of 1.02 ± 0.076, an NP40-soluble protein abundance (concentration: 2mM) of 1.02 ± 0.073 and an NP40-soluble protein abundance (concentration: 4mM) of 0.999 ± 0.03. The NP40-soluble protein abundance (concentration: 6mM) was 0.955 ± 0.0051, the NP40-soluble protein abundance (concentration: 8mM) was 0.965 ± 0.048 and the NP40-soluble protein abundance (concentration: 10mM) was 0.976 ± 0.023.

NOB1 (UniProt Q9ULX3) was tested, and the NP40-soluble protein abundance (concentration: 1mM) was 1.07 ± 0.023, the NP40-soluble protein abundance (concentration: 2mM) was 1.06 ± 0.086 and the NP40-soluble protein abundance (concentration: 4mM) was 1.03 ± 0.077. The NP40-soluble protein abundance (concentration: 6mM) was 1.07 ± 0.13, the NP40-soluble protein abundance (concentration: 8mM) was 1.08 ± 0.054 and the NP40-soluble protein abundance (concentration: 10mM) was 1.05 ± 0.065.

With UniProt Q9Y5T5-2 the NP40-soluble protein abundance (concentration: 1mM) was 1.08 ± 0.067, the NP40-soluble protein abundance (concentration: 2mM) was 1.11 ± 0.032 and the NP40-soluble protein abundance (concentration: 4mM) was 1.19 ± 0.014. It also gave an NP40-soluble protein abundance (concentration: 6mM) of 1.33 ± 0.045, an NP40-soluble protein abundance (concentration: 8mM) of 1.351 ± 0.012 and an NP40-soluble protein abundance (concentration: 10mM) of 1.41 ± 0.028.

Target UniProt Q9UPN4-2|Q9UPN4-3|I3L2J8|Q9UPN4 has an NP40-soluble protein abundance (concentration: 1mM) of 1.15 ± 0.14, an NP40-soluble protein abundance (concentration: 2mM) of 1.18 ± 0.14 and an NP40-soluble protein abundance (concentration: 4mM) of 1.35 ± 0.12. It also gave an NP40-soluble protein abundance (concentration: 6mM) of 1.45 ± 0.21, an NP40-soluble protein abundance (concentration: 8mM) of 1.47 ± 0.26 and an NP40-soluble protein abundance (concentration: 10mM) of 1.7 ± 0.26.
